Laboratory results reported in PubChem BioAssay (Tox21).
Results filed as inconclusive are left out. Active and inactive are the calls of the source. Unless noted, the call rests on the fitted dose curve.

Tests used:
[1] = qHTS assay to identify small molecule agonists of the vitamin D receptor (VDR) signaling pathway - cell viability counter screen (AID 743224; active means well fitted curve in the direction sought with a large enough effect in the repeat runs; an effect the other way counts as inactive or inconclusive; further: series mostly up to about 63 µM; nearly all actives have a fitted effect of over 50% in size)
How it was run: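 Cytotoxicity counter screen: VDR-bla cells, 16 h compound exposure at 37C, 5% CO2; CellTiter-Glo luminescence, 30 min RT, same wells as bla read.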

[2] = qHTS assay to identify small molecule agonists of the NFkB signaling pathway (AID 1159509; active means well fitted curve in the direction sought with a large enough effect in the signal ratio in the repeat runs, not every such curve was filed as active; the % refers to the signal ratio; further: series mostly up to about 61 µM)
How it was run: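 Readout: FRET fluorescence, 405 nm excitation, 460/530 nm emission; beta-lactamase expression disrupts FRET. Cells: ME-180 stably carrying NF-kB-driven bla reporter. Compound exposure 5 hr, 37 C, 5% CO2.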

[3] = qHTS assay to identify small molecule agonists of the NFkB signaling pathway - cell viability counter screen (AID 1159515); further: series mostly up to about 61 µM; nearly all actives have a fitted effect of over 55% in size
How it was run: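 ME-180 NFkB-bla cells, 2,000/well; overnight attach; compound 5 hr, 37 C/5% CO2; LiveBLAzer substrate 1.5 hr RT; then CellTiter-Glo in same wells, 30 min RT, luminescence read.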

[4] = qHTS assay to identify small molecule agonists of the endoplasmic reticulum stress response signaling pathway (AID 1159516; active means well fitted activation curve with a large enough effect in the signal ratio in the repeat runs, not every such curve was filed as active; the % refers to the signal ratio)
How it was run: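 HeLa ESRE-bla reporter line; cpd 5 h, 37 C/5% CO2; LiveBLAzer B/G FRET substrate 2 h RT; ex 405, em 460/530 nm.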

[5] = qHTS assay to identify small molecule agonists of the endoplasmic reticulum stress response signaling pathway - cell viability counter screen (AID 1159517);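 further: HeLa cells carrying an ER stress response element beta-lactamase reporter; series mostly up to about 61 µM; nearly all actives have a fitted effect of over 50% in size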
How it was run: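 Steps: seed 1,500 ESRE-bla HeLa cells per well; incubate overnight at 37 C, 5% CO2; add compounds in DMSO for 5 hr; run FRET substrate 2 hr RT; add CellTiter-Glo, wait 30 min, read luminescence.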

[6] = qHTS assay to identify small molecule antagonists of the retinoid-related orphan receptor gamma (ROR-gamma) signaling pathway - cell viability counter screen (AID 1159520; active means well fitted curve in the direction sought with a large enough effect in the repeat runs; an effect the other way counts as inactive or inconclusive; further: nearly all actives have a fitted effect of over 50% in size)
How it was run: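 Tet-on ROR gamma CHO cells were given compounds for 2 hr, then doxycycline hyclate at 1 uM final, and incubated 16 hr at 37 C. Viability was measured as ATP content by CellTiter-Glo luminescence.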

[7] = molecular target: Nuclear receptor ROR-gamma (Homo sapiens) (UniProt P51449); assay: qHTS assay to identify small molecule antagonists of the retinoid-related orphan receptor gamma (ROR-gamma) signaling pathway (AID 1159521; active means well fitted curve in the direction sought with a large enough effect in the repeat runs; an effect the other way counts as inactive or inconclusive;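 further: CHO cells with doxycycline inducible ROR-gamma driving an RORE luciferase reporter; top concentration of the series differs between compounds; nearly all actives have a fitted effect of over 50% in size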)
How it was run: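 Tet-on RORγ CHO cells carrying a ROR response element–luciferase reporter were pretreated with compounds for 2 h, then induced with 1 uM (final) doxycycline hyclate for 16 h at 37 C. Antagonism was read as decreased ONE-Glo luminescence.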

[8] = qHTS assay to identify small molecule agonists of the AP-1 signaling pathway - cell viability counter screen (AID 1159525); further: nearly all actives have a fitted effect of over 55% in size
How it was run: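 Same-well cytotoxicity counter screen of the Tox21 10K library in ME-180 cells. The readout is ATP-dependent luminescence after 5 h compound treatment. Data are normalised to DMSO and tetra n-octyl ammonium bromide controls.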

[9] = qHTS assay to identify small molecule agonists of the AP-1 signaling pathway (AID 1159526)

Measured: outcome

CC1(C)O[C@H]2CC(=O)OC[C@]23[C@H]2CC[C@@]4(C)[C@H](c5ccoc5)OC(=O)[C@H]5O[C@]54[C@]2(C)C(=O)C[C@@H]13
inactive: all assays above

CCCCCc1cccc(=O)o1
inactive: all assays above

CC1(C)[C@H]2CC[C@](C)(C2)[C@H]1O
inactive: all assays above

OCC(O)CN1CCN(c2ccccc2)CC1 (stereo unspecified)
not listed: [1]
inactive: all other assays above

CCO[Si](CC)(OCC)OCC
inactive: all assays above

C=C(C)c1cccc(C(C)(C)N=C=O)c1
inactive: all assays above

COP(=O)(O)OP(=O)(O)OC
inactive: all assays above

CCCC(=O)OCCC(C)CCC=C(C)C (stereo unspecified)
inactive: all assays above

COc1cc(OC)nc(O[C@H](C(=O)O)C(OC)(c2ccccc2)c2ccccc2)n1
inactive: all assays above

COc1nc(N)nc2nc[nH]c12
inactive: all assays above

c1ccc2c(CC3=NCCN3)cccc2c1
inactive: all assays above

O=Cc1cc2ccccc2o1
inactive: all assays above

Cc1ccc(C(=O)O)cc1[N+](=O)[O-]
inactive: all assays above

Cc1ccc(N)cc1S(=O)(=O)O
inactive: all assays above

NCCOCCN
inactive: all assays above

CCOC(=O)CC1(C)OCC(C)O1 (stereo unspecified)
inactive: all assays above

Cc1cc(C)c(C(=O)O)c(C)c1
inactive: all assays above

CC(C)CO
inactive: all assays above

COc1cc2c(cc1OC)C(=O)C(CC1CCN(Cc3ccccc3)CC1)C2 (stereo unspecified)
inactive: all assays above

CC(C)(CO)C(O)C(=O)NCCCO (stereo unspecified)
inactive: all assays above

C=CC(=O)OCC1CCCO1 (stereo unspecified)
inactive: all assays above

CC(C)c1ccc(C=O)cc1
inactive: all assays above

COc1c2occc2c(OC)c2c(=O)cc(C)oc12
inactive: all assays above

O=C1OCCO1
inactive: all assays above

CC(C)(C)NC[C@H](O)COc1cccc2c1CCCC2=O
inactive: all assays above

O=C1CCCCO1
inactive: all assays above

CN(C)CCOC(=O)C(c1ccccc1)C1(O)CCCC1 (stereo unspecified)
not listed: [1]
inactive: all other assays above
